# Laboratory results reported in PubChem BioAssay (EPA / NIEHS).
# The source made the active and inactive calls. The calls were made as follows: active = hit-call score of the fitted dose curve at least 0.9, where 1 is the maximum; inactive = score below 0.9.
# Assays:
# [1] = CEETOX_H295R_ANDR: CeeTox H295R High-throughput Steroidogenesis Assay for Androstenedione (ANDR) (AID 2283436); conditions: actives raise or lower the signal;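 also: human H295R adrenal cells exposed for 48 h with androstenedione measured in medium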
# In short: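 Read-out is androstenedione secreted into medium, measured by tandem mass spectrometry after liquid-liquid extraction. Cells were H295R, dosed for 48 h per modified OECD 456; activity fitted in both directions relative to DMSO.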
# [2] = CEETOX_H295R_CORTIC: CeeTox H295R High-throughput Steroidogenesis Assay for Corticosterone (CORTIC) (AID 2283437); conditions: actives raise or lower the signal;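 also: corticosterone secreted into medium quantified by mass spectrometry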
# In short: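 Corticosterone secreted into medium is measured by reverse-phase HPLC with tandem MS following liquid-liquid extraction. Cells are forskolin-stimulated (10 uM, 48 h) before 48 h test exposure; activity fitted in both directions against DMSO.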
# [3] = CEETOX_H295R_CORTISOL: CeeTox H295R High-throughput Steroidogenesis Assay for Cortisol (AID 2283438); conditions: actives raise or lower the signal;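 also: cortisol secreted into medium quantified by LC-MS/MS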
# In short: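 Forskolin 10 uM 48 h prestim → test cmpd in DMSO (0.1% final) 48 h → medium MTBE-extracted → LC-MS/MS cortisol vs 7-pt std curve. Gain/loss of signal fitted vs DMSO. MTT viability in same wells.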
# [4] = CEETOX_H295R_DOC: CeeTox H295R High-throughput Steroidogenesis Assay for DOC (AID 2283439); conditions: actives raise or lower the signal
# In short: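 Readout: 11-deoxycorticosterone in culture medium by reverse-phase C18 HPLC with ESI+ tandem MS after MTBE extraction. Cells: H295R, forskolin-primed (10 uM, 48 h), chemical-treated 48 h; DMSO 0.1% final. Activity fitted bidirectionally versus DMSO.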
# [5] = CEETOX_H295R_ESTRADIOL: CeeTox H295R High-throughput Steroidogenesis Assay for Estradiol (AID 2283440); conditions: actives raise or lower the signal;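 also: estradiol secreted into medium quantified by LC-MS/MS after dansyl derivatisation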
# In short: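 H295R cells pre-stimulated 48 h with 10 uM forskolin, then exposed 48 h to chemical in 0.1% DMSO. Medium estradiol quantified by MTBE extraction, dansyl derivatisation and HPLC-MS/MS; bidirectional fit versus DMSO; MTT viability required >/=70%.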
# [6] = CEETOX_H295R_PROG: CeeTox H295R High-throughput Steroidogenesis Assay for Progesterone (PROG) (AID 2283442); conditions: actives raise or lower the signal;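 as to AC50: human H295R adrenal cells primed with 10 µM forskolin before dosing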
# In short: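 H295R adrenal cells prestimulated 48 h with 10 uM forskolin, then exposed 48 h to test chemical in 0.1% DMSO. Progesterone in medium quantified by HPLC-MS/MS after MTBE extraction; viability checked by MTT in same wells.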
# [7] = read-out: Tumor necrosis factor receptor superfamily member 6 (Homo sapiens) (UniProt P25445); assay: LTEA_HepaRG_FAS: Life Technologies and Expression Analysis (LTEA) Assay for Fas cell surface death receptor (FAS) using HepaRG (AID 2283447); conditions: mRNA level, 48 h; actives raise or lower the signal
# In short: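 FAS transcript level was measured by TaqMan qRT-PCR against three housekeeping genes after 48 h chemical exposure. Cells were HepaRG, 0.5% DMSO vehicle, with a top concentration of 100 uM and half-log dilutions over eight points, in duplicate.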
# [8] = read-out: Fatty acid synthase (Homo sapiens) (UniProt P49327); assay: LTEA_HepaRG_FASN: Life Technologies and Expression Analysis (LTEA) Assay for Fatty Acid Synthase (FASN) using HepaRG (AID 2283448); conditions: mRNA level, 48 h; actives raise or lower the signal;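 as to AC50: differentiated human HepaRG liver cells in serum-free induction medium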
# In short: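 FASN expression changes, up or down relative to 0.5% DMSO, were measured by qRT-PCR in human HepaRG cells after 48 h treatment with chemicals at eight concentrations (half-log steps from 100 uM).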
# [9] = read-out: Cyclin D2 (CCND2), CCND2 (gene 894); assay: LTEA_HepaRG_CCND2: Life Technologies and Expression Analysis (LTEA) Assay for Cyclin D2 (CCND2) using HepaRG (AID 2283449); conditions: mRNA level, 48 h; actives raise or lower the signal
# In short: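 Read-out is CCND2 mRNA level measured by qRT-PCR in human HepaRG liver cells and normalised to three housekeeping genes. Chemicals were applied for 48 h at up to 100 uM, with gain or loss fitted relative to 0.5% DMSO.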
# [10] = read-out: Cyclin Dependent Kinase Inhibitor 1A (CDKN1A), CDKN1A (gene 1026); assay: LTEA_HepaRG_CDKN1A: Life Technologies and Expression Analysis (LTEA) Assay for Cyclin Dependent Kinase Inhibitor 1A (CDKN1A) using HepaRG (AID 2283450); conditions: mRNA level, 48 h; actives raise or lower the signal
# In short: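 Differentiated HepaRG cells in serum-free induction medium, exposed 48 h in duplicate to eight half-log concentrations up to 100 uM in 0.5% DMSO. mRNA measured by TaqMan qRT-PCR, normalized to ACTB, GAPDH, POLR2A; bidirectional fit versus DMSO.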
# Chain of Fatty acid synthase (Homo sapiens) (P49327 whole entry, looked up): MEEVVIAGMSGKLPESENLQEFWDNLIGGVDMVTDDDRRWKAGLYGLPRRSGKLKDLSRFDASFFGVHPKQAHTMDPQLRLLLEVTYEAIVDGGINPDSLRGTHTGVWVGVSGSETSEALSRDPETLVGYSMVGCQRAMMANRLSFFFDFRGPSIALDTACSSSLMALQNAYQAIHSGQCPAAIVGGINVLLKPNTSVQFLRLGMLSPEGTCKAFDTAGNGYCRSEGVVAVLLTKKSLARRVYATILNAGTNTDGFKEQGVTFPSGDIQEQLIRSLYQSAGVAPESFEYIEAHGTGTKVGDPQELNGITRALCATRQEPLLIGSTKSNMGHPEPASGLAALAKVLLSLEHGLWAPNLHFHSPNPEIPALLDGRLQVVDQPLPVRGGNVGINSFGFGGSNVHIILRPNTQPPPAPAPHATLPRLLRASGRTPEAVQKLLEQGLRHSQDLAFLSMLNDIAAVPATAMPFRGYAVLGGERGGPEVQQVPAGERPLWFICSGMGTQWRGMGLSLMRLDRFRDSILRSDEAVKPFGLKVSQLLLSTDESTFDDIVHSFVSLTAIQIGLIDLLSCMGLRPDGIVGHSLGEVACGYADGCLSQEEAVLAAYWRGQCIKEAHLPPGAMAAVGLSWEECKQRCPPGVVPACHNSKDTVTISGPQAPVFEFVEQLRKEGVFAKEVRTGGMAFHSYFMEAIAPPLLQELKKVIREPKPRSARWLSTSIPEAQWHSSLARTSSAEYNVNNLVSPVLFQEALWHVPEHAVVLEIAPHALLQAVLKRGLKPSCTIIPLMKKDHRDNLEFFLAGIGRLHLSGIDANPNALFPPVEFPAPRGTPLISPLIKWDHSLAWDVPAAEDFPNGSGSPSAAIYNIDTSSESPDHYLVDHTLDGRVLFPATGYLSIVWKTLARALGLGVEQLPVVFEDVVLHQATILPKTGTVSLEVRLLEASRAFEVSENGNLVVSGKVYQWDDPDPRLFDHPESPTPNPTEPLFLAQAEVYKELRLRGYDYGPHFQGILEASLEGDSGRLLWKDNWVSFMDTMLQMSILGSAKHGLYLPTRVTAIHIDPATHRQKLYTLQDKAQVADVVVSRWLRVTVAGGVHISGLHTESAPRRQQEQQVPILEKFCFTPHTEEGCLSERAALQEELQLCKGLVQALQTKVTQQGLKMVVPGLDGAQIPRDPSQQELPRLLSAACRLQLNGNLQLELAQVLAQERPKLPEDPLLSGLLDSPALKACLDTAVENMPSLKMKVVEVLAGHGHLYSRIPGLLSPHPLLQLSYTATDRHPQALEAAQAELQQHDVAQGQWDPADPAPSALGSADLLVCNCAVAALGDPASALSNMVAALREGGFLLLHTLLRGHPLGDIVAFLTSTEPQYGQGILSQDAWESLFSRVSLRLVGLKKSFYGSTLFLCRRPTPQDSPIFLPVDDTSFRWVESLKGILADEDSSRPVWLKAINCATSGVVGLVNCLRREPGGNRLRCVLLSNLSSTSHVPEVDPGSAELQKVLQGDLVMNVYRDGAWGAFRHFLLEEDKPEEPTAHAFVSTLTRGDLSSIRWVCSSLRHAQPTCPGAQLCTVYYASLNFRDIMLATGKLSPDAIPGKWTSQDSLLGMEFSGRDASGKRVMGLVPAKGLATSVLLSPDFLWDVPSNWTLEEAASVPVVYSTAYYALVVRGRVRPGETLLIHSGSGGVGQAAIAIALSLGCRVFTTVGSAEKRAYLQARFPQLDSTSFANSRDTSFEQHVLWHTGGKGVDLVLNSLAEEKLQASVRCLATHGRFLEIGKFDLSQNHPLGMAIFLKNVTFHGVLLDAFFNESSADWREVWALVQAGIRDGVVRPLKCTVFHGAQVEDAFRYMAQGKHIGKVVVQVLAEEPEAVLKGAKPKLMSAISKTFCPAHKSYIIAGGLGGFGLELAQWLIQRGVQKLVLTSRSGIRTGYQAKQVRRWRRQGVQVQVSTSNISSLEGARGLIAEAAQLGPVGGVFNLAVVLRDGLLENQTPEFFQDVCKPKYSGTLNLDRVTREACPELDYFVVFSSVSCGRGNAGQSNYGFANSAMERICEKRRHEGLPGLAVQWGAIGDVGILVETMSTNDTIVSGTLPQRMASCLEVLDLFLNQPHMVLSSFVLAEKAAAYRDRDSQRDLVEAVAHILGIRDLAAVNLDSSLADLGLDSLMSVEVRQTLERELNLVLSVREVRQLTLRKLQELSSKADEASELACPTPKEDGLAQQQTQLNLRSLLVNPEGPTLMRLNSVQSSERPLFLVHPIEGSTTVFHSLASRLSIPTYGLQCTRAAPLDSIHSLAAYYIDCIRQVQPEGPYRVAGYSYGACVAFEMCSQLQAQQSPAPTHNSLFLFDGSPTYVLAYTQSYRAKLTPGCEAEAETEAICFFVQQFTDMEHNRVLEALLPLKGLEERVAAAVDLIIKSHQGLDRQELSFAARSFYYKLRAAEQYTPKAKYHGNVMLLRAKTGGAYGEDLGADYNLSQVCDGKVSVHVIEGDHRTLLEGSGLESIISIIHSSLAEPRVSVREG
smiles,measurement,setting,value
COCc1cnc(C2=NC(C)(C(C)C)C(=O)N2)c(C(=O)O)c1 (configuration not stated),outcome,[1],inactive
same,outcome,[2],inactive
same,outcome,[3],inactive
same,outcome,[4],inactive
same,outcome,[5],inactive
same,outcome,[6],inactive
same,outcome,[7],inactive
same,outcome,[8],inactive
same,outcome,[9],inactive
same,outcome,[10],inactive
Cc1c(COC(=O)[C@@H]2[C@H](/C=C(\Cl)C(F)(F)F)C2(C)C)cccc1-c1ccccc1,outcome,[5],inactive
same,outcome,[6],inactive
same,outcome,[7],inactive
same,outcome,[9],inactive
same,outcome,[10],inactive
CCOC(=O)C(C)OC(=O)c1cc(Oc2ccc(C(F)(F)F)cc2Cl)ccc1[N+](=O)[O-] (configuration not stated),outcome,[2],inactive
same,outcome,[3],inactive
same,outcome,[4],inactive
same,outcome,[5],inactive
same,outcome,[6],inactive
same,outcome,[7],inactive
same,AC50,[8],35.1 µM (active)
same,outcome,[10],inactive
CCSC(=O)N1CCCCCC1,outcome,[5],inactive
same,outcome,[6],inactive
same,outcome,[7],inactive
same,outcome,[10],inactive
CCCC(=NOCC)C1=C(O)CC(CC(C)SCC)CC1=O (configuration not stated),outcome,[2],inactive
same,outcome,[3],inactive
same,outcome,[4],inactive
same,outcome,[5],inactive
same,outcome,[6],inactive
same,outcome,[7],inactive
same,outcome,[8],inactive
same,outcome,[9],inactive
same,outcome,[10],inactive
N#CN=C1SCCN1Cc1ccc(Cl)nc1,outcome,[2],inactive
same,outcome,[3],inactive
same,outcome,[4],inactive
same,outcome,[6],inactive
same,outcome,[7],inactive
same,outcome,[8],inactive
same,outcome,[9],inactive
same,outcome,[10],inactive
CC(C)Nc1nc(Cl)nc(NC(C)C)n1,outcome,[5],inactive
same,outcome,[6],inactive
same,outcome,[7],inactive
same,outcome,[8],inactive
same,outcome,[9],inactive
same,outcome,[10],inactive
CCOP(=S)(OCC)Oc1nc(Cl)n(C(C)C)n1,outcome,[2],inactive
same,outcome,[3],inactive
same,outcome,[4],inactive
same,AC50,[6],61.8 µM (active)
same,outcome,[7],inactive
same,outcome,[9],inactive
same,outcome,[10],inactive
N#Cc1c(Cl)cccc1Cl,outcome,[2],inactive
same,outcome,[3],inactive
same,outcome,[4],inactive
same,outcome,[5],inactive
same,outcome,[6],inactive
same,outcome,[7],inactive
same,outcome,[8],inactive
same,outcome,[9],inactive
same,outcome,[10],inactive
COP(=S)(OC)Oc1ccc([N+](=O)[O-])c(C)c1,outcome,[2],inactive
same,outcome,[3],inactive
same,AC50,[4],2.48 µM (active)
same,outcome,[5],inactive
same,AC50,[6],2.59 µM (active)
same,outcome,[7],inactive
same,outcome,[9],inactive
same,outcome,[10],inactive
Clc1nc(Cl)nc(Nc2ccccc2Cl)n1,outcome,[2],inactive
same,outcome,[3],inactive
same,AC50,[4],2.71 µM (active)
same,outcome,[5],inactive
same,outcome,[6],inactive
same,outcome,[7],inactive
same,outcome,[9],inactive
same,outcome,[10],inactive
CC1(C)CCC(=Cc2ccc(Cl)cc2)C1(O)Cn1cncn1 (configuration not stated),outcome,[1],inactive
same,outcome,[2],inactive
same,AC50,[3],5 µM (active)
same,AC50,[4],1.59 µM (active)
same,outcome,[5],inactive
same,AC50,[6],0.716 µM (active)
same,outcome,[7],inactive
same,outcome,[10],inactive
Nc1cnn(-c2ccccc2)c(=O)c1Cl,outcome,[2],inactive
same,outcome,[3],inactive
same,outcome,[4],inactive
same,outcome,[5],inactive
same,outcome,[6],inactive
same,outcome,[7],inactive
same,outcome,[8],inactive
same,outcome,[9],inactive
same,outcome,[10],inactive
O=C1C2CC=CCC2C(=O)N1SC(Cl)(Cl)Cl (configuration not stated),outcome,[5],inactive
same,outcome,[6],inactive
same,outcome,[7],inactive
same,AC50,[8],70.9 µM (active)
same,outcome,[9],inactive
same,outcome,[10],inactive
COC(=O)NC(=S)Nc1ccccc1NC(=S)NC(=O)OC,outcome,[2],inactive
same,outcome,[3],inactive
same,outcome,[4],inactive
same,outcome,[5],inactive
same,outcome,[6],inactive
same,outcome,[7],inactive
same,outcome,[9],inactive
same,outcome,[10],inactive
CCCN(CC)CC1COC2(CCC(C(C)(C)C)CC2)O1 (configuration not stated),outcome,[2],inactive
same,outcome,[3],inactive
same,AC50,[4],0.812 µM (active)
same,outcome,[5],inactive
same,AC50,[6],0.38 µM (active)
same,outcome,[7],inactive
same,outcome,[9],inactive
same,outcome,[10],inactive
COP(=S)(OC)SCn1nnc2ccccc2c1=O,outcome,[1],inactive
same,outcome,[5],inactive
same,outcome,[6],inactive
same,outcome,[7],inactive
same,outcome,[9],inactive
same,outcome,[10],inactive
CC1(C)CON(Cc2ccccc2Cl)C1=O,outcome,[5],inactive
same,outcome,[6],inactive
same,outcome,[7],inactive
same,outcome,[8],inactive
same,outcome,[9],inactive
same,outcome,[10],inactive
CCN(CC)C(=O)C(C)Oc1cccc2ccccc12 (configuration not stated),outcome,[5],inactive
same,outcome,[6],inactive
same,outcome,[7],inactive
same,outcome,[9],inactive
same,outcome,[10],inactive
CC(C)(C)C(=O)C(Oc1ccc(Cl)cc1)n1cncn1 (configuration not stated),outcome,[2],inactive
same,AC50,[3],21.2 µM (active)
same,outcome,[4],inactive
same,AC50,[5],21.7 µM (active)
same,AC50,[6],3.12 µM (active)
same,outcome,[7],inactive
same,outcome,[9],inactive
same,outcome,[10],inactive
Cc1nc(N(C)C)nc(OC(=O)N(C)C)c1C,outcome,[2],inactive
same,outcome,[3],inactive
same,outcome,[4],inactive
same,outcome,[5],inactive
same,outcome,[6],inactive
same,outcome,[7],inactive
same,outcome,[8],inactive
same,outcome,[9],inactive
same,outcome,[10],inactive
CC(C)NC(=O)N1CC(=O)N(c2cc(Cl)cc(Cl)c2)C1=O,AC50,[6],16.9 µM (active)
same,outcome,[7],inactive
same,AC50,[8],16.2 µM (active)
same,outcome,[9],inactive
same,outcome,[10],inactive
CC1(C)C(C=C(Cl)Cl)C1C(=O)OC(C#N)c1cccc(Oc2ccccc2)c1 (configuration not stated),outcome,[2],inactive
same,outcome,[3],inactive
same,outcome,[4],inactive
same,outcome,[5],inactive
same,outcome,[6],inactive
same,outcome,[7],inactive
same,outcome,[9],inactive
same,outcome,[10],inactive
CCC(C)n1c(=O)[nH]c(C)c(Br)c1=O (configuration not stated),outcome,[5],inactive
same,outcome,[6],inactive
same,outcome,[7],inactive
same,outcome,[9],inactive
same,outcome,[10],inactive
CCOc1cc(C(C)(C)C)ccc1C1COC(c2c(F)cccc2F)=N1 (configuration not stated),outcome,[1],inactive
same,outcome,[7],inactive
same,outcome,[9],inactive
same,outcome,[10],inactive
CCOc1nc(C(Cl)(Cl)Cl)ns1,outcome,[5],inactive
same,outcome,[6],inactive
same,outcome,[8],inactive
same,AC50,[9],1.11 µM (active)
same,outcome,[10],inactive
